Publication PMC5540273 (PLoS ONE, 2017)

Experiments:
Details in all cases: concentration: 1 μM,replicates: in singlicate; n = 1
FGFR1 = system: FGFR1
FGFR2 = system: FGFR2
FGFR3 = system: FGFR3
FGFR4 = system: FGFR4
FGR = system: FGR
FLT1 = system: FLT1
FLT3-autoinhibited = system: FLT3-autoinhibited
FLT3 = system: FLT3
FLT4 = system: FLT4
FRK = system: FRK
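Note: KINOMEscan kinase panel screen.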

| Structure (SMILES) | %Inh (FGFR1) | %Inh (FGFR2) | %Inh (FGFR3) | %Inh (FGFR4) | %Inh (FGR) | %Inh (FLT1) | %Inh (FLT3-autoinhibited) | %Inh (FLT3) | %Inh (FLT4) | %Inh (FRK) |
| --- | --- | --- | --- | --- | --- | --- | --- | --- | --- | --- |
| CN(c1ccc2c(c1)nc(NCc1ccc(F)cc1)n2C)c1ccnc(Nc2ccc(CS(C)(=O)=O)cc2)n1.Cl [GW813244] | 75% | 59% | 21% | 22% | 28% | 98.9% | 1% | 98.3% | 99.9% | 77% |
| Cl.c1ccc(Oc2ccc(Nc3ccnc4cc(-c5ccc(CN6CCNCC6)o5)ccc34)cc2)nc1 [GW567142] | 0% | 0% | 0% | 0% | 74% | 8% | 41% | 90.4% | 6% | 7% |
| Nc1nccc(-c2ccc3c(N)n[nH]c3c2)n1 [GSK1034945] | 0% | 0% | 0% | 12% | 15% | 6% | 2% | 0% | 11% | 0% |
| Cc1n[nH]c2cc(Nc3ccnc(Nc4cccc(CN5CCOCC5)c4)n3)ccc12 [GW682569] | 15% | 0% | 32% | 0% | 49% | 70% | 18% | 68% | 65% | 0% |
| O=C(Nc1cccc(Oc2ccc3nccn3n2)c1)Nc1cccc(C(F)(F)F)c1 | 29% | 4% | 0% | 0% | 18% | 93.2% | 0% | 59% | 99% | 77% |
| CC(=O)Nc1ccc(-c2cc3ncnc(SCC(=O)O)c3s2)cc1 | 27% | 15% | 0% | 0% | 21% | 5% | 33% | 39% | 0% | 0% |
| COc1cc(Nc2nccc(N3CCC(NC(=O)c4cccc(C#N)c4)C3)n2)cc(OC)c1OC (stereo not drawn) [GSK1379751] | 0% | 0% | 5% | 7% | 37% | 0% | 0% | 44% | 11% | 0% |
| CS(=O)c1ccc(-c2coc3ccc(-c4n[nH]c(=O)o4)cc23)cc1 (stereo not drawn) | 5% | 8% | 3% | 0% | 0% | 19% | 0% | 16% | 3% | 0% |
| NC(=O)c1ccc(-c2cc3ncnc(SCC(=O)O)c3s2)cc1 | 0% | 0% | 0% | 0% | 14% | 4% | 2% | 20% | 0% | 0% |
| CC(C)c1nc(-c2cccc(NS(=O)(=O)c3ccccc3)c2)c(-c2ccnc(Nc3ccc4c(c3)CN(C)CC4)n2)s1 [GSK1649598] | 68% | 6% | 35% | 0% | 97.4% | 98.2% | 40% | 90.3% | 99.6% | 98.2% |
| Cc1nnc(-c2ccc3occ(-c4ccc(S(C)=O)cc4)c3n2)o1 (stereo not drawn) | 0% | 0% | 0% | 0% | 25% | 0% | 0% | 0% | 0% | 0% |
| CSc1nccc(-c2c(-c3ccc(F)cc3)ncn2CCCN2CCOCC2)n1.Cl [SB-217146] | 0% | 0% | 0% | 0% | 0% | 0% | 0% | 0% | 0% | 0% |
| Cc1ccn2nc(-c3ccc(F)cc3)c(-c3ccncc3)c2c1.Cl [GW457859] | 0% | 85% | 4% | 0% | 0% | 15% | 14% | 0% | 0% | 0% |
| COC(=O)c1cccc(NC(=O)NC2CCN(c3ccnc(Nc4cc(OC)c(OC)c(OC)c4)n3)C2)c1 (stereo not drawn) [GSK1379767] | 0% | 0% | 32% | 0% | 25% | 13% | 4% | 33% | 14% | 17% |
| OCCn1cc(-c2cnc3nnn(Cc4ccc5ncccc5c4)c3n2)cn1 | 0% | 0% | 0% | 0% | 5% | 0% | 0% | 0% | 0% | 0% |
